Measurements published in PubChem BioAssay (Tox21).
“And” between values parts separate entries of the source, which are not always exact repeats. Equal values may be shown once. Results filed as inconclusive are left out. A call without a number means that no potency is given here. The source made the active and inactive calls. The call rests on the fitted dose curve; in most records, active means well fitted curve in the direction sought with a large enough effect in the repeat runs; inconclusive means weak or mixed curves; inactive means no such curve, though single readings can be large; an effect the other way counts as inactive or inconclusive.

Experiments:
[1] = A CellTox Green Cytotoxicity Assay to monitor cytotoxicity in HEK293 cells - 8 hour (AID 1224884); conditions: CellTox Green fluorescence; series mostly up to 76.8 µM; further: nearly all actives have a fitted effect of over 35% in size; further: potency means the concentration at half of the fitted maximal effect
Outline: (§1)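 Each value comes from one timepoint of a single continuous run in which HEK293 cells with CellTox Green were exposed to compound for up to 40 h at 37 C, dye fluorescence rising with cell death.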

[2] = qHTS RealTime-Glo MT Cell Viability Assay in HepG2 cells - 16 hour (AID 1224885); conditions: RealTime-Glo luminescence; series mostly up to 76.8 µM; further: nearly all actives have a fitted effect of over 50% in size; further: potency means the concentration at half of the fitted maximal effect
Outline: (§2)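 HepG2 suspension premixed with RealTime-Glo reagents is plated at 600 cells per well and left 5 h at 37 C/5% CO2. Compounds in DMSO then go in, and bioluminescence reflecting viable cell number is recorded over 40 h.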

[3] = qHTS assay to identify small molecule antagonists of the estrogen receptor alpha (ER-alpha) signaling pathway using the BG1 cell line in the presence of 0.1 nM 17-beta-estradiol - cell viability counter screen (AID 1259241); conditions: VM7Luc4E2 (BG1) viability, CellTiter-Fluor protease, 22 h, 0.1 nM estradiol agonist added; series mostly up to 92.4 µM; further: nearly all actives have a fitted effect of over 40% in size; further: potency means the concentration at half of the fitted maximal effect
Outline: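 Cells were plated and left 24 hr, compounds in DMSO were pinned in, 17beta-estradiol was added to 0.1 nM final, and after 22 hr CellTiter-Fluor reagent was added for 30 min before fluorescence was read.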

[4] = qHTS assay to identify small molecule antagonists of the androgen receptor (AR) signaling pathway using the MDA cell line in the presence of 0.5 nM R1881 - cell viability counter screen (AID 1259242); conditions: MDA-kb2 viability, CellTiter-Fluor protease fluorescence, 16 h; series mostly up to 92.4 µM; further: nearly all actives have a fitted effect of over 45% in size; further: potency means the concentration at half of the fitted maximal effect
Outline: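 Fluorescence from CellTiter-Fluor, which reports protease activity of live cells, was read 30 min after reagent addition to MDA-kb2 cells that had been incubated 16 hr with compound and 0.5 nM R1881.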

[5] = qHTS RealTime-Glo MT Cell Viability Assay in HEK293 cells - 24 hour (AID 1224886); conditions: RealTime-Glo luminescence; series mostly up to 76.8 µM; further: nearly all actives have a fitted effect of over 50% in size; further: potency means the concentration at half of the fitted maximal effect
Outline: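 Reads taken at 0, 8, 16, 24, 32 and 40 h from the same wells. HEK293 cells (600/well) carried RealTime-Glo reagents from seeding, with compound added after a 5 h settle at 37 C.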

[6] = qHTS RealTime-Glo MT Cell Viability Assay in HEK293 cells - 8 hour (AID 1224887); conditions: RealTime-Glo luminescence; series mostly up to 76.8 µM; further: nearly all actives have a fitted effect of over 50% in size; further: potency means the concentration at half of the fitted maximal effect
Outline: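 qHTS format; HEK293 cells with NanoLuc/prosubstrate reagent, 37 C/5% CO2 for 5 h pre-dosing; compounds 23 nL in DMSO; luminescence at each time point reflects viable cells.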

[7] = A CellTox Green Cytotoxicity Assay to monitor cytotoxicity in HEK293 cells - 16 hour (AID 1224888); conditions: CellTox Green fluorescence; series mostly up to 76.8 µM; further: nearly all actives have a fitted effect of over 35% in size; further: potency means the concentration at half of the fitted maximal effect
Outline: as §1

[8] = qHTS RealTime-Glo MT Cell Viability Assay in HepG2 cells - 0 hour (AID 1224889); conditions: RealTime-Glo luminescence; series mostly up to 76.8 µM; further: nearly all actives have a fitted effect of over 50% in size
Outline: as §2

[9] = A CellTox Green Cytotoxicity Assay to monitor cytotoxicity in HepG2 cells - 8 hour (AID 1224890); conditions: CellTox Green fluorescence; series mostly up to 76.8 µM; further: nearly all actives have a fitted effect of over 45% in size; further: potency means the concentration at half of the fitted maximal effect
Outline: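 Continuous culture of HepG2 cells with a membrane-impermeant DNA dye; rising fluorescence marks dead cells. Compound exposure lasted up to 40 h at 37 C, with reads every 8 h from 0 h.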

| SMILES | Potency [1] | Potency [2] | Potency [3] | Potency [4] | Potency [5] | Potency [6] | Potency [7] | Potency [8] | Potency [9] |
| --- | --- | --- | --- | --- | --- | --- | --- | --- | --- |
| CCN(CC)CCOC(=O)C1(C2CCCCC2)CCCCC1 | inactive | inactive | inactive | inactive | – | – | – | – | – |
| CCCCCCCCCCCCCc1ccccc1 | inactive | inactive | inactive | inactive | inactive | inactive | inactive | inactive | – |
| CSc1c(Cl)c(Cl)c(Cl)c(Cl)c1Cl | inactive | inactive | inactive | inactive | inactive | – | – | – | inactive |
| CN(C)CCCN1c2ccccc2CCc2ccccc21 | inactive | inactive | inactive | inactive | inactive | inactive | inactive | – | inactive |
| CCN(CC)CCSC(=O)C(c1ccccc1)c1ccccc1 | inactive | inactive | inactive | inactive | inactive | inactive | – | inactive | inactive |
| COc1ccc(-n2nc(CCC(=O)N(C)O)cc2-c2ccc(Cl)cc2)cc1 | inactive | inactive | inactive | inactive | – | – | inactive | – | inactive |
| CCN=c1cc2oc3cc(NCC)c(C)cc3c(-c3ccccc3C(=O)OCC)c-2cc1C | 10.9 µM (active) and 9.77 µM (active) | 43.5 µM (active) and 24.5 µM (active) | 8.6 µM (active) and 10.9 µM (active) | 965 nM (active) and 864 nM (active) | 2.45 µM (active) and 1.74 µM (active) | 17.3 µM (active) and 17.4 µM (active) | – | inactive | 21.8 µM (active) and 6.92 µM (active) |
| CC1CNCC(C)O1 (stereo not drawn) | inactive | inactive | inactive | inactive | inactive | inactive | inactive | inactive | inactive |
| ClC/C=C\CCl | inactive | inactive | inactive | inactive | inactive | – | inactive | inactive | inactive |
| CO[Si](CCCNCCNCCN)(OC)OC | inactive | inactive | inactive | inactive | inactive | – | inactive | inactive | inactive |
| C(=C/c1ccccc1)/c1ccccc1 | inactive | inactive | inactive | inactive | inactive | inactive | inactive | inactive | – |
| NC(=O)C(=O)N/N=C/c1ccc([N+](=O)[O-])o1 | inactive | inactive | inactive | inactive | inactive | inactive | inactive | inactive | inactive |
| C=CC(C)(CCC=C(C)C)OC(=O)/C=C/c1ccccc1 (stereo not drawn) | 38.9 µM (active) | inactive | inactive | inactive | inactive | inactive | 27.5 µM (active) | inactive | – |
